Source: PMC7862700, “An all-to-all approach to the identification of sequence-specific readers for epigenetic DNA modifications on cytosine”

Key:
Assay in all cases: DAPPL (digital affinity profiling via proximity ligation, sequencing); 10 mM Tris-HCl pH 7.5, 50 mM NaCl, 1 mM DTT, 4% glycerol, room temperature, 30 min; GST-TFs on glutathione beads, 16-mer random dsDNA library, 0.1% formaldehyde crosslink after washing; high values mean tight binding
FEV = target: T1, FEV (Homo sapiens, UniProt Q99581 1-238); settings: protein: recombinant; tags: N-terminal GST; dsDNA, one strand shown
T1 sequence: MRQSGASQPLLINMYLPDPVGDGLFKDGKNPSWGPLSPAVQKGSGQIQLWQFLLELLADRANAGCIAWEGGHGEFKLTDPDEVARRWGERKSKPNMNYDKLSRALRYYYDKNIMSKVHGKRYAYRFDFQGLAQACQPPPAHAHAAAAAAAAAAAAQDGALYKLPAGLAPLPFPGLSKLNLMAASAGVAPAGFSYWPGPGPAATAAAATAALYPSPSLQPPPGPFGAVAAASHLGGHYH
Outline: (§1)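 Sequencing on an Illumina NextSeq500 followed washing, crosslinking with 0.1% formaldehyde, proximity ligation (BsaI/T4 ligase, 1 h, 37 °C) and PCR amplification of pools that had been incubated for 30 min at room temperature with 200 nmole of a random double-stranded 16-mer DNA library in Tris/NaCl/DTT/glycerol buffer. Each pool held DNA-barcoded human transcription factors, expressed in yeast as GST fusions and captured on glutathione beads, plus a tag-only sample. Binding signal is a hexamer's read frequency for a factor divided by its frequency in the tag-only sample.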

ETV5 = ETV5 (Homo sapiens, UniProt P41161 1-510); settings: protein: recombinant; tags: N-terminal GST; dsDNA, one strand shown
Sequence of ETV5 (P41161 whole entry): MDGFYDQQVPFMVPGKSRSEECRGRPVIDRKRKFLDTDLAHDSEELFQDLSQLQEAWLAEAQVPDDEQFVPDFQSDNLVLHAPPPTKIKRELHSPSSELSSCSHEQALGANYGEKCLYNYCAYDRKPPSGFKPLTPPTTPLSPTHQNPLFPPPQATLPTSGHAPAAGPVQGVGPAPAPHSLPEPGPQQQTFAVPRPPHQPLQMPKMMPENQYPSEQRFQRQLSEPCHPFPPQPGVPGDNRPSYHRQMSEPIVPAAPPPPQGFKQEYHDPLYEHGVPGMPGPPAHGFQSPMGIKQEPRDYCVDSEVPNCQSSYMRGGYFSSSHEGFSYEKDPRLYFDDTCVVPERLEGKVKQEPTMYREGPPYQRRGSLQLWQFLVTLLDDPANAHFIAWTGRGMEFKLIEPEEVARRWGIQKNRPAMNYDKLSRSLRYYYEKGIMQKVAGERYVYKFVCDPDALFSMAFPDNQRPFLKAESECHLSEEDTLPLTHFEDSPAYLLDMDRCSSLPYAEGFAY
Outline: as §1

HSF1 = HSF1 (Homo sapiens, UniProt Q00613 1-529); settings: protein: recombinant; tags: N-terminal GST; chain copies: 3; dsDNA, one strand shown
Sequence of HSF1 (Q00613 whole entry): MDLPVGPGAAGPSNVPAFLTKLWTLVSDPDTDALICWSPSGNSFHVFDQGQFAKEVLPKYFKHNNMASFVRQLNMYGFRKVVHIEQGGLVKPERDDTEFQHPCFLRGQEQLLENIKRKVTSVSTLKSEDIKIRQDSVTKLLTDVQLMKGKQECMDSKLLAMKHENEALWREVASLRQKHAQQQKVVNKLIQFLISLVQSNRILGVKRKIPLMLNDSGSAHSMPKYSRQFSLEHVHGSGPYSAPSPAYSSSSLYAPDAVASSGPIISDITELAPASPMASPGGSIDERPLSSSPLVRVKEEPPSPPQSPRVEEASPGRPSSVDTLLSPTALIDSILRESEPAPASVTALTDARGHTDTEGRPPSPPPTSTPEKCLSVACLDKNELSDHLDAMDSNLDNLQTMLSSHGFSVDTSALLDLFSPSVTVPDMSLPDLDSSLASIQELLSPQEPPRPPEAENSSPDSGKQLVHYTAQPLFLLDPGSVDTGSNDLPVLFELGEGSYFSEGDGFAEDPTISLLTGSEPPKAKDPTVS
Outline: as §1

SPIC = target: T2, SPIC (Homo sapiens, UniProt Q8N5J4 1-248); settings: protein: recombinant; tags: N-terminal GST; dsDNA, one strand shown
T2 sequence: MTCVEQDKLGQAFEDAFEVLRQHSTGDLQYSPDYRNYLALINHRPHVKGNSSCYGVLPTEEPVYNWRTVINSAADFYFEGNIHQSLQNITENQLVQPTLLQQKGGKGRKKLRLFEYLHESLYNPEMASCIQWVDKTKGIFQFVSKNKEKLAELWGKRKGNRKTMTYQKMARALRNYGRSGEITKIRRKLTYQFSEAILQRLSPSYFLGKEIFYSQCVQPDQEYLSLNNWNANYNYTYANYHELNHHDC
Outline: as §1

ELF4 = ELF4 (Homo sapiens, UniProt Q99607 1-663); settings: protein: recombinant; tags: N-terminal GST; dsDNA, one strand shown
Sequence of ELF4 (Q99607 whole entry): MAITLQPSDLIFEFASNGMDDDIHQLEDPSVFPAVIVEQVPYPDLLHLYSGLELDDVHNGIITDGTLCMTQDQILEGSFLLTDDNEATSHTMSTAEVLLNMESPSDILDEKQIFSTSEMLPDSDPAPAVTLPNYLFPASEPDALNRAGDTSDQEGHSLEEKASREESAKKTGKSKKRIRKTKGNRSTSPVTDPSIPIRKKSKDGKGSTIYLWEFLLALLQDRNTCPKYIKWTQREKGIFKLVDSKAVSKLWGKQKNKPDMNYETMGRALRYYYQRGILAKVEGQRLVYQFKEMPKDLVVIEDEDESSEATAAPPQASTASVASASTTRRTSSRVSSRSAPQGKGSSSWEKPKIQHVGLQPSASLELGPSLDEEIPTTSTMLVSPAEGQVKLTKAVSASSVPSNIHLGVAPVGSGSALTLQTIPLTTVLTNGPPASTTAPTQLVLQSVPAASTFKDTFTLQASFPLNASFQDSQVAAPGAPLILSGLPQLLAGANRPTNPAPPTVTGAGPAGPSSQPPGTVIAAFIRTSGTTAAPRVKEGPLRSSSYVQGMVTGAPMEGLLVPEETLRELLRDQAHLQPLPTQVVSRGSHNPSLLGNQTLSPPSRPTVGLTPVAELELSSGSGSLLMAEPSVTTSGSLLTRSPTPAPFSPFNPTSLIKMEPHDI
Outline: as §1

ELK4 = target: T3, ELK4 (Homo sapiens, UniProt P28324-2 1-405); settings: protein: recombinant; tags: N-terminal GST; dsDNA, one strand shown
T3 sequence: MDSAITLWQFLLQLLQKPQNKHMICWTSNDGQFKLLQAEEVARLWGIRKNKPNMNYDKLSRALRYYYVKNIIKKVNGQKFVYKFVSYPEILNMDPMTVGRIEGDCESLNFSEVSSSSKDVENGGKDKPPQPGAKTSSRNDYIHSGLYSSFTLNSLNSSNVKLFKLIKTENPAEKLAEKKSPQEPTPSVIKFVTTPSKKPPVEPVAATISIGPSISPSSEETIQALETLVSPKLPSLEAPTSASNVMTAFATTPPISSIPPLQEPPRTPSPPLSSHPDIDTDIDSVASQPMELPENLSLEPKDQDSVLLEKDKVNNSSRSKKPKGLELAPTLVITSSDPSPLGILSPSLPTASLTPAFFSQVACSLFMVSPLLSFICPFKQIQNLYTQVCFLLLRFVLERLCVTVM
Outline: as §1

ETV2 = target: T4, ETV2 (Homo sapiens, UniProt O00321 1-342); settings: protein: recombinant; tags: N-terminal GST; dsDNA, one strand shown
T4 sequence: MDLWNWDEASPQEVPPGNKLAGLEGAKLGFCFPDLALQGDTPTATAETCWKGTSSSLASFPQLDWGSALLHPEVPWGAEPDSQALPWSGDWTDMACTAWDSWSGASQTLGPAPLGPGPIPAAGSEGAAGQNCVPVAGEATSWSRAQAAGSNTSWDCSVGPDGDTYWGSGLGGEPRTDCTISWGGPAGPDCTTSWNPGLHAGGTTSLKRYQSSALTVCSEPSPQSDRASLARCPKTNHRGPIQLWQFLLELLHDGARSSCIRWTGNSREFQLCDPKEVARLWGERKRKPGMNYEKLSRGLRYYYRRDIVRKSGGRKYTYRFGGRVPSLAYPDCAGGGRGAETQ
Outline: as §1

ELF3 = target: T5, ELF3 (Homo sapiens, UniProt P78545 1-371); settings: protein: recombinant; tags: N-terminal GST; dsDNA, one strand shown
T5 sequence: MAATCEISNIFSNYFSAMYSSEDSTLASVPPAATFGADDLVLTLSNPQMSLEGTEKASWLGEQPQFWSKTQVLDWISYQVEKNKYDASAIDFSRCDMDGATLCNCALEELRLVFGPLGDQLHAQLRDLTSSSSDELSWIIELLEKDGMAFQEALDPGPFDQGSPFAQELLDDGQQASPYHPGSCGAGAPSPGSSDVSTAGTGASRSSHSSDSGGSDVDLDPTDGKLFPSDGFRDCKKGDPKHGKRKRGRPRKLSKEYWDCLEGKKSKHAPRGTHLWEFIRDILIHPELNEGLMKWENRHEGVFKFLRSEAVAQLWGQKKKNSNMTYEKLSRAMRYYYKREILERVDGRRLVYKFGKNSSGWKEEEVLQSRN
Outline: as §1

CRX = CRX (Homo sapiens, UniProt O43186 1-299); settings: protein: recombinant; tags: N-terminal GST; dsDNA, one strand shown
Sequence of CRX (O43186 whole entry): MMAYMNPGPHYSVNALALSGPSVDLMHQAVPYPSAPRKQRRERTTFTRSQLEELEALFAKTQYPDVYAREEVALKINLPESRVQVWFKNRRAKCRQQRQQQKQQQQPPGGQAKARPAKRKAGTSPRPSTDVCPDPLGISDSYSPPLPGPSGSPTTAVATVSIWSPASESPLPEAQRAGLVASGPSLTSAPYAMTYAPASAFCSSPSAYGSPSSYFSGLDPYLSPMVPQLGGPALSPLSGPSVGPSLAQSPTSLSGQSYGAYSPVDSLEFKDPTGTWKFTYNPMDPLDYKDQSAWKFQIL
Outline: as §1

ETV1 = ETV1 (Homo sapiens, UniProt P50549 1-477); settings: protein: recombinant; tags: N-terminal GST; dsDNA, one strand shown
Sequence of ETV1 (P50549 whole entry): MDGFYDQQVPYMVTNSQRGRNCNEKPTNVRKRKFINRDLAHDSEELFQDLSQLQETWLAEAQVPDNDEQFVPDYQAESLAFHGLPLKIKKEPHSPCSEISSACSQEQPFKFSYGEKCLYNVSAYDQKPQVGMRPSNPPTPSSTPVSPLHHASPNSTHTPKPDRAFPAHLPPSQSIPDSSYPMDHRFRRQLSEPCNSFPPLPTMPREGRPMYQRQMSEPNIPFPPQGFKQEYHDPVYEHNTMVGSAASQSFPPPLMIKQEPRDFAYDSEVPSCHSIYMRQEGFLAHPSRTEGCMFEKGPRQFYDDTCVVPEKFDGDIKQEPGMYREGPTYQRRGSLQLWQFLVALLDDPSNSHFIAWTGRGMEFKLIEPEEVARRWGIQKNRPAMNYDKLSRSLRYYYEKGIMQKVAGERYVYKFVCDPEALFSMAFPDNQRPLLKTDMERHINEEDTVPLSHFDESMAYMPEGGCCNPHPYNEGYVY
Outline: as §1

For CTTTGT, the binding signal (FEV) was 1.28 fold enrichment (6-mer frequency, TF over GST control), the binding signal (ETV5) was 1.3 fold enrichment (6-mer frequency, TF over GST control) and the binding signal (HSF1) was 1.22 fold enrichment (6-mer frequency, TF over GST control). The binding signal (SPIC) was 1.21 fold enrichment (6-mer frequency, TF over GST control), the binding signal (ELF4) was 1.29 fold enrichment (6-mer frequency, TF over GST control) and the binding signal (ELK4) was 1.43 fold enrichment (6-mer frequency, TF over GST control). For the same sequence, the binding signal (ETV2) was 1.03 fold enrichment (6-mer frequency, TF over GST control), the binding signal (ELF3) was 1.23 fold enrichment (6-mer frequency, TF over GST control) and the binding signal (CRX) was 1.38 fold enrichment (6-mer frequency, TF over GST control). For the same sequence, the binding signal (ETV1) was 1.25 fold enrichment (6-mer frequency, TF over GST control).
